# According to PubChem BioAssay (NCI):
# Compounds without any hit were thinned out: in the full panel of roughly 79,000, 15% have a hit. Values without a mark were called inactive. Active and inactive are the calls of the source. No stated cut-off is given here; in the data, active means growth inhibition above about 70%; inactive means the rest.
# Experiment: NCI Yeast Anticancer Drug Screen. Data for the rad50EPP+ strain (AID 151);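 further: 0% = growth of vehicle-treated control cultures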
# Details: S. cerevisiae rad50 mutant strain, active compounds read high
# Method: Growth inhibition of yeast strains with defined genetic alterations is measured as a screen for potential anti-cancer activity. Selected strains with alterations in DNA damage repair or cell cycle control were exposed to compounds and growth inhibition was measured relative to vehicle treated controls. The strain used in this assay is rad50EPP+
Compound,growth inhibition (at 1.2 µM),growth inhibition (at 3.7 µM),growth inhibition (at 11.0 µM),growth inhibition (at 33.0 µM),growth inhibition (at 100.0 µM)
COc1nc2c(c(=O)n1C)N=C(c1ccccc1)[C@H](C(CC(=O)c1ccccc1)c1ccccc1)C(c1ccccc1)N2 (stereo not given in full),-16%,-30%,-46%,-17%,-35%
CCOC(=O)C1N=[N+](c2ccccc2)C(=O)/C1=C\n1c(=S)[nH]c2ccc([N+](=O)[O-])cc21 (stereo not given),0%,1%,4%,2%,6%
CCn1c(O)c(C=Nc2ccccc2)s/c1=N/Nc1nc(-c2ccccc2)cs1,7%,19%,32%,54%,74% (active)
O=C1C=C(Cl)C(=O)N1c1cccc(Cl)c1,41%,96% (active),99% (active),99% (active),99% (active)
NC1=NNC2(C(N)=N1)c1ccccc1-c1ccccc12,3%,7%,2%,44%,76% (active)
Cc1c2cccc(Sc3ccccc3)c2c2c3c(cccc13)[S+](c1ccccc1)C2 (stereo not given),4%,12%,39%,88% (active),88% (active)
CCN(CC)CCOc1cc(C)c2cc(Cc3ccccc3)ccc2n1,0%,0%,3%,7%,31%
COc1ccc(C(=O)c2ccccc2C(=O)c2ccccc2OC)cc1,5%,9%,11%,15%,13%
